# Test results reported in PubChem BioAssay (NCI).
# About 83,000 compounds went through this panel and 20% of them were active in at least one assay; those are over-represented in the sample as a whole.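 48-hour exposure, single concentration, 96-well plates; percent growth endpoint where 0 means no net growth. Active: below 10.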 A number with no mark means an inactive call. Calls of active or inactive are those of the source.
# Experiments:
# Test in all cases: NCI-60 one-dose screen, 48 h (100 = growth as untreated, 0 = no growth, -100 = all killed)
# Conditions in all cases: 10 µM unless noted
# NCI-H23 lung = tested on: NCI-H23 lung
# NCI-H226 lung = tested on: NCI-H226 lung
# NCI-H322M lung = tested on: NCI-H322M lung
# HOP-62 NSCLC = tested on: HOP-62 NSCLC
# NCI-H460 lung = tested on: NCI-H460 lung
# HOP-92 NSCLC = tested on: HOP-92 NSCLC
# NCI-H522 lung = tested on: NCI-H522 lung
# A549/ATCC NSCLC = tested on: A549/ATCC NSCLC
# 786-0 renal = tested on: 786-0 renal
# COLO 205 colon = tested on: COLO 205 colon
# DU-145 prostate = tested on: DU-145 prostate
# K-562 leukemia = tested on: K-562 leukemia
# MALME-3M melanoma = tested on: MALME-3M melanoma
# MDA-MB-231 breast = tested on: MDA-MB-231 breast
# RXF 393 renal = tested on: RXF 393 renal
# SF-268 CNS = tested on: SF-268 CNS
# SF-295 CNS = tested on: SF-295 CNS
# SF-539 CNS = tested on: SF-539 CNS
# UACC-257 melanoma = tested on: UACC-257 melanoma
Structure (SMILES),growth (NCI-H23 lung),growth (NCI-H226 lung),growth (NCI-H322M lung),growth (HOP-62 NSCLC),growth (NCI-H460 lung),growth (HOP-92 NSCLC),growth (NCI-H522 lung),growth (A549/ATCC NSCLC),growth (786-0 renal),growth (COLO 205 colon),growth (DU-145 prostate),growth (K-562 leukemia),growth (MALME-3M melanoma),growth (MDA-MB-231 breast),growth (RXF 393 renal),growth (SF-268 CNS),growth (SF-295 CNS),growth (SF-539 CNS),growth (UACC-257 melanoma)
CC(C)OC(=O)NNC(=O)c1ccncc1,105%,107%,92.3%,108%,106%,113%,88.9%,105%,104%,110%,111%,110%,93%,108%,120%,104%,113%,97.2%,105%
COc1ccc(-c2nc3sc4c(c3c(=O)[nH]2)CCCC4)c2ccccc12,32.6%,50.8%,37.6%,10.4%,0.61% (active),12.3%,1.5% (active),15.8%,10.6%,-32.9% (active),0.642% (active),5.12% (active),41.8%,10.5%,17.3%,24.6%,-18.7% (active),-57.7% (active),56.8%
COc1cc2c(O)n(CCCn3ccnc3)c3c4cnc5cccc(c(=O)c3c2cc1OC)c54,38.8%,41.8%,77.9%,13.1%,6.78% (active),28%,18.7%,35.6%,7.01% (active),33.1%,19.2%,11.6%,67.1%,51.2%,39.5%,36.4%,21.4%,22.1%,45.2%
COC1(CC[C@@H](C)COC2OC(CO)C(O)C(O)C2O)O[C@H]2C[C@H]3[C@@H]4CC=C5C[C@@H](OC6OC(CO)C(OC7OC(C)C(O)C(O)C7O)C(O)C6OC6OC(C)C(O)C(O)C6O)CC[C@]5(C)[C@H]4CC[C@]3(C)[C@H]2[C@@H]1C (stereo partly specified),-63% (active),-57.2% (active),-85.2% (active),-83% (active),-90.2% (active),-62% (active),-60.9% (active),-64.7% (active),-94.3% (active),-12.2% (active),-96.2% (active),-22.9% (active),-87.3% (active),-70% (active),-78.1% (active),-90.7% (active),-81.9% (active),-99% (active),-47.4% (active)
O=C(O)c1ccccc1C(=O)Nc1ccc(Cl)cc1,99.3%,118%,101%,107%,106%,97.8%,91%,85%,94%,107%,103%,68.6%,109%,104%,128%,94.5%,101%,98.6%,78.3%
O=C(Nc1ccc(N2CCCCC2)c(Cl)c1)c1ccc(Br)o1,81.3%,82.1%,115%,109%,69.4%,105%,87.2%,82.5%,97.6%,103%,68%,68.1%,-66.9% (active),69.2%,108%,76%,105%,118%,67.5%
CN(C)c1ccc(-c2cc(-c3ccc(Nc4nc(Nc5ccccc5)nc(Nc5ccc(Cl)cc5)n4)cc3)nc(N)n2)cc1,48%,59%,66.3%,33.1%,41.7%,-3.41% (active),55.6%,43.4%,10.6%,58.1%,61.4%,10.8%,57%,41.8%,53.8%,50.8%,36.5%,60.8%,55.3%
Cn1ccnc1C(=O)/C=C/c1ccc(C(=O)Nc2ccc(S(F)(F)(F)(F)F)cc2)cc1,17.8%,43.9%,15.4%,24.4%,-4.08% (active),95.8%,42.9%,31.5%,15.9%,9.14% (active),15.6%,2.18% (active),59.6%,22.4%,–,15.3%,32.7%,-37.1% (active),42.4%
